Source: PubChem BioAssay
Shown are actives, neighbours in structure and some others; about 6.5% of the full set was active somewhere.
Giardia kill: Small Molecules that selectively kill Giardia lamblia: qHTS | Giardia lamblia trophozoite viability | activity change, % at 7.66 µM, hits read low | actives 0.15% (n = 340,000) | AID 540267, 2011; in the data active means activity change below about -80%; inconclusive means between about -30% and that limit;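 further: parasites exposed to compound for two days anaerobically before the ATP read; on the % scale 0 is the no-effect control and ±100 the full control effect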
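Media and compound were dispensed first, then trophozoites at 100 cells/well; plates sat 48 hrs at 37 deg C without oxygen before ATP luminescence reagent was added and read after 15-30 min at room temperature.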
IL1B secr inh: qHTS for Inhibitors of Inflammasome Signaling: IL-1-beta AlphaLISA Primary Screen; THP-1 LPS/ATP IL-1B secretion, AlphaLISA, 16 h; active compounds read low; activity change, % at 57.5 µM; actives 4.7% (n = 360,000); in the data active means activity change below about -50%; inconclusive means mostly about -30% to -49%; further: on the % scale 0 is the no-effect control and ±100 the full control effect
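THP-1 cells pretreated 1 hr with compounds (up to 57.5 uM final), then stimulated with LPS (250 ng/mL final) plus ATP (1.25 mM final); secreted IL-1B measured by AlphaLISA after 16 hr, decreased signal indicating inhibition.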
TGFb inhibitor: qHTS for Inhibitors of TGF-b; HepG2 CAGA-GFP TGF-b/SMAD3 reporter, GFP fluorescence, 18 h; TGF-beta stimulated, 500 pg/mL final; Potency, µM (series often up to 46.1 µM), for the others: at the top dose activity, negative = inhibition, most hits filed as inhibitors; actives 1.2% (n = 410,000); AID 588855, 2011; further: potency means the concentration at half of the fitted maximal effect; on the % scale 0 is the no-effect control and ±100 the full control effect; nearly all actives have a fitted effect of over 65% in size
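Read-out: total well GFP (ex488/em500-530) summed from mean per-cell fluorescence. Cells: HEPG2 CAGA-GFP, 1% FBS DMEM, 18 h at 37 degrees C with 500 pg/mL final TGF-beta. Unstimulated wells served as the full-inhibition control; stimulated DMSO wells = 0%.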
HT1080-NT tox: qHTS for induction of synthetic lethality in tumor cells producing 2HG: qHTS for the HT-1080-NT fibrosarcoma cell line; Potency, µM (highest dose often 46.1 µM), for inactives: at the top dose activity, negative = less viability, most hits filed as cytotoxic; AID 686970, 2013; actives 1.6% (n = 360,000); HT-1080-NT fibrosarcoma viability, CellTiter-Glo ATP luminescence, 48 h;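 further: NT is the 2HG producing partner of a matched IDH1 knockdown line; potency means the concentration at half of the fitted maximal effect; 0% = DMSO-treated cells and -100% = media-only wells without cells; nearly all actives have a fitted effect of over 55% in size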
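HT-1080-NT fibrosarcoma cells (2HG-overproducing), 750 cells/well in RPMI with 5% FBS, dosed after 2 h and incubated 48 h at 37C. CellTiter-Glo luminescence normalized to DMSO and no-cell wells; concentration-response curves fitted and classed.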
HT1080 IDH1KD tx: qHTS for induction of synthetic lethality in tumor cells producing 2HG: qHTS for the HT-1080-IDH1KD cell line; HT-1080 IDH1 knockdown viability, ATP luminescence, 48 h; Potency, µM (top dose mostly 46.1 µM), for the others: at the highest dose activity, negative = toxicity, hits mostly cytotoxic; actives 2% (n = 360,000);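 further: potency means the concentration at half of the fitted maximal effect; 0% = DMSO wells and -100% = cell-free medium wells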
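Using the IDH1-knockdown HT-1080 line run in the same batch and compound series as the NT line, viability after 48 h at 37 °C was determined by CellTiter-Glo luminescence and expressed as % activity.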
HepG2 tox-1: qHTS for Inhibitors of TGF-b: Cytotox Counterscreen. HepG2 CAGA-GFP viability, ATP luminescence, 18 h. Potency, µM (top dose mostly 46.1 µM), inactives show top-dose activity change, negative = cytotoxicity, most hits filed as cytotoxic. actives 0.76% (n = 410,000). AID 588856, 2011; further: potency means the concentration at half of the fitted maximal effect
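CellTiter-Glo luminescence gave cytotoxicity after 18 hours at 37 degrees C. The cells were HepG2 CAGA-GFP in 1% FBS DMEM, stimulated with 500 pg/mL TGF-beta after compound addition. %Activity was normalised to no-cell wells (complete cell-killing) and DMSO (no toxicity), and curves were fitted and classified.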
TGFb CAGA inh: qHTS for Inhibitors of TGF-b: Confirmation of Cherry Picks. shares compounds with TGFb inhibitor. HepG2 CAGA-GFP TGF-b reporter, GFP fluorescence, 18 h; cells stimulated with TGF-beta, 500 pg/mL. Potency, µM (doses to about 46.1 µM), for the others: at the top dose activity, negative = inhibition, hits mostly inhibitors. actives 63% (n = 1,600); further: potency means the concentration at half of the fitted maximal effect; on the % scale 0 is the no-effect control and ±100 the full control effect; nearly all actives have a fitted effect of over 65% in size
HepG2 tox-2: qHTS for Inhibitors of TGF-b: Cytotox Counterscreen for Cherry Picks; actives 27% (n = 1,600); HepG2 CAGA-GFP viability, ATP luminescence, 18 h; cells stimulated with TGF-beta, 500 pg/mL; AID 720535, 2013; shares compounds with TGFb inhibitor; Potency, µM (highest dose often 46.1 µM), for inactives: at the highest dose activity, negative = cytotoxicity, actives largely listed as inhibitors; further: potency means the concentration at half of the fitted maximal effect; on the % scale 0 is the no-effect control and ±100 the full control effect; nearly all actives have a fitted effect of over 70% in size
CCL64 TGFb inh: qHTS for Inhibitors of TGF-b: CCL64 Cells Orthogonal Assay for Cherry Picks. Potency, µM (series often up to 46.1 µM), for inactives: top-dose activity, negative = inhibition, most hits filed as inhibitors. shares compounds with TGFb inhibitor. actives 41% (n = 1,600). CCL64 CAGA-GFP reporter, TGF-b stimulated, GFP fluorescence, 18 h; further: potency means the concentration at half of the fitted maximal effect; nearly all actives have a fitted effect of over 65% in size
TGFb COP inh: qHTS for Inhibitors of TGF-b: Hit Validation in HepG2 Cells using COP promoter; shares compounds with TGFb inhibitor; HepG2 COP-GFP TGF-b reporter, GFP fluorescence, 18 h; cells stimulated by added recombinant TGF-beta; Potency, µM (series often up to 46.1 µM), for inactives: at the top dose activity, negative = inhibition, hits mostly inhibitors; actives 3% (n = 1,600); AID 720537, 2013; further: potency means the concentration at half of the fitted maximal effect; nearly all actives have a fitted effect of over 70% in size
Starred values were filed as active, the others as inactive; ? = inconclusive; nt = no result given; [ ] = remark or other dose. Unless noted, the call rests on the fitted dose curve; in most records, active means well fitted curve in the direction sought with a large enough effect; inconclusive means small, poorly fitted or top-dose-only effect, or another doubt; inactive means no such curve, though single readings can be large; an effect the other way counts as inactive or inconclusive.

SMILES	Giardia kill	IL1B secr inh	TGFb inhibitor	HT1080-NT tox	HT1080 IDH1KD tx	HepG2 tox-1	TGFb CAGA inh	HepG2 tox-2	CCL64 TGFb inh	TGFb COP inh
O=C1C=C(NC2=CC3OC(c4ccccc4)OCC3OC2=O)CCC1 (stereo unspecified)	0.3	-117.5*	10µM*	-26.4%	20.6µM*	-18.3%	10.3µM*	?	13µM*	27.2%
Fc1cccc(Cc2c(-c3ccco3)nc3c4ccccc4ccn23)c1	nt	-3.0	10µM*	?	?	11.2µM*	18.4µM*	?	16.4µM*	2.7%
c1ccc(-c2nc3nonc3nc2-c2ccccc2)cc1	-9.0	23.4	8.91µM*	-26.7%	?	10µM*	14.6µM*	?	?	?
CN(C)c1ccc(-c2nn3c(-c4ccccc4Cl)nnc3s2)cc1	-0.2	0.1	?	?	?	9.5%	4.61µM*	-4.5%	10.3µM*	-6.0%
CCCn1c(SCC(=O)NCc2ccc(OC)cc2)n[nH]c1=O	7.6	22.5	4.5%	13.8%	11.4%	-13.2%	nt	nt	nt	nt
Cc1noc2ncnc(Oc3cc(Cl)ccc3Cl)c12	-4.1	-102.2*	?	?	9.0%	-27.1%	18.4µM*	?	?	16.7%
COc1ccc(NC(=O)c2ccc(Cl)nc2)cc1S(=O)(=O)N1CCOCC1	1.3	35.7	-15.2%	-3.5%	-21.8%	0.5%	nt	nt	nt	nt
Cc1ccc(OCCC(=O)Nc2ccccc2C(=O)NC2CC2)cc1	21.2	12.9	-4.4%	-0.2%	-4.4%	-4.9%	nt	nt	nt	nt
O=C(CCn1nnc2ccccc21)OCC(=O)c1ccc(F)cc1	0.8	-2.7	11.0%	21.6%	?	-4.8%	nt	nt	nt	nt
CCc1ccccc1Oc1nc(NCc2ccccc2)nc2ccsc12	nt	36.8	11.2µM*	?	?	-26.0%	23.1µM*	?	16.4µM*	30.5%
CC[C@@H](CC1CCCCC1)C(=O)N(Cc1ccccc1)c1ccccc1	9.5	40.4	2.51µM*	-3.6%	-3.7%	-22.9%	-17.2%	?	?	8.7%
Cc1nc(SCC(=O)N2CCN(c3ccccc3)CC2)n[nH]1	1.6	-16.2	17.3%	9.2%	3.8%	10.2%	nt	nt	nt	nt
CCOC(=O)c1ccc(N2CCN(c3ccccc3F)CC2)c(NC(=O)Nc2cccc(OC)c2)c1	2.8	-2.8	-13.6%	-7.4%	-4.1%	-13.1%	nt	nt	nt	nt
O=C(c1cc(S(=O)(=O)Nc2ccccc2F)c(Cl)cc1Cl)N1CCN(CCO)CC1	9.5	-21.5	?	-2.5%	-1.5%	-12.4%	-2.3%	-0.6%	?	-2.0%
Cc1ccc(C)c(NS(=O)(=O)c2cc(C(=O)NCCSC3CCCCC3)ccc2C)c1	0.8	?	?	?	?	-29.1%	nt	nt	nt	nt
O=C(/C=C/c1ccccc1)CCN1CCOCC1	6.2	-83.5*	7.08µM*	?	18.4µM*	10µM*	2.59µM*	7.31µM*	10.3µM*	?
O[C@H]1CN(CC2CCCCC2)[C@@H](c2ccc(Cl)cc2)C[C@@H]1n1cc(C2CC2)nn1	nt	-15.3	10µM*	?	?	11.2µM*	23.1µM*	16.4µM*	23.1µM*	50.0%
Cn1c(=O)c2ccccc2n2c(CCC(=O)N3CCN(c4cccc(Cl)c4)CC3)nnc12	nt	nt	-21.4%	nt	nt	0.3%	nt	nt	nt	nt
O=C1C(Cl)=C(Nc2ccccc2)C(=O)c2ccccc21	-0.9	-107.0*	4.47µM*	2.3%	2.4%	6.31µM*	3.26µM*	6.51µM*	?	1.0%
CCc1ccc(-c2cc(C)no2)cc1S(=O)(=O)N1CCCN(Cc2ccc(F)cc2)C1	-9.1	-51.7*	10µM*	23.1µM*	?	-65.6%	?	?	?	67.0%
COc1ccc(-c2ccc3oc(-c4ccc(OC)cc4)c(C#CC4(O)CCCCC4)c3c2)cc1	-1.9	33.1	?	3.6%	8.9%	1.4%	nt	nt	nt	nt
Cc1ccc2c(C)ccc(O)c2n1	-15.2	-17.9	7.08µM*	-0.1%	-1.6%	-5.5%	-2.9%	0.1%	-22.6%	-20.5%
CCOC(=O)Cn1c(CN2CCN(C(c3ccccc3)c3ccccc3)CC2)nc2c1c(=O)n(C)c(=O)n2C	24.7	31.8	-13.1%	-0.3%	-13.2%	-12.9%	nt	nt	nt	nt
O=C1C(Cl)=C(NCc2cccnc2)C(=O)c2ccccc21	28.3	-101.2*	3.16µM*	18.4µM*	?	1.41µM*	4.61µM*	6.51µM*	?	16.4µM*
COc1ccc(C(CCNCc2ccc(OC)c(OC)c2)c2ccc(F)cc2)cc1 (stereo unspecified)	9.4	-0.3	0.0%	7.1%	2.1%	-24.0%	nt	nt	nt	nt
CC1=CC2=NC(=O)/C(=C\c3cc(C)n(-c4ccc(F)cc4)c3C)C(=N)N2O1	27.9	-5.3	14.1%	-12.4%	-1.6%	-1.1%	nt	nt	nt	nt
CCCCCCCCN1C(=O)[C@H](CC(=O)N2CCC(c3ccccc3)CC2)C[C@@]2(C(=O)OC)CCCCC=C12	nt	-18.4	nt	-1.8%	-12.7%	nt	nt	nt	nt	nt
O=C(Nc1ccc(Cl)cc1)c1cc2c(cc1O)[nH]c1ccccc12	9.3	-95.1*	6.31µM*	14.6µM*	14.6µM*	-45.0%	7.31µM*	5.17µM*	3.26µM*	70.3%
